# V-ATPase pHluor = alters yeast V-ATPase proton transport | S. cerevisiae, pHLuorin cytosolic pH fluorescence | response, % at 10 µM | actives 0.37% (n = 350,000); in the data active means response mostly above about 7.3%, no sharp cut-off; inactive means mostly below about 5.4%; further: actives read high
# Yeast superoxide = yeast age-related superoxide inhibition as caloric restriction mimetic; S. cerevisiae aged cells, superoxide DHE fluorescence; active compounds read low; superoxide response (% of plate mean), % at 10 µM; AID 2690; actives 0.18% (n = 330,000);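 active means superoxide response under a set limit, about three screen SD below normal, cut at about 65% in these data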;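 further: yeast aged for seven days with compound at 30 °C before DHE staining; 100% = average MFI of all compound-treated wells on the plate with controls excluded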
# hiPSC survival = hiPSC single-cell survival enhancement | ATPlite luminescence; 100% = ROCK inhibitor wells, 0% = DMSO | survival enhancement, % at 20 µM | AID 602274 | actives 0.044% (n = 360,000); in the data active means survival enhancement above about 18%;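 further: cells exposed to compounds for 16 hours before the ATP read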
# Fh CTSL1 inh = cathepsin L1 inhibition, PFM18AAP counter-screen. actives 0.49% (n = 300,000). AID 1906. recombinant F. hepatica cathepsin L1, Z-Leu-Arg-MCA fluorescence. inhibition, % at 5.96 µM;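 active means inhibition above the mean of all tested compounds plus 3 SD, set per screening campaign, cut at about 17% in these data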;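 further: 0% = plate median of test compound wells and 100% = 1 µM Z-Phe-Ala-diazomethylketone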
# V-ATPase pH SP = modulates yeast V-ATPase proton transport. shares compounds with V-ATPase pHluor. S. cerevisiae pHLuorin cytosolic pH. response, % at 10 µM. actives 2% (n = 980); in the data active means response above about 24%;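 further: plate controls were vehicle wells for no effect and positive control wells for full effect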
# The depositor's hits bear a star; . = not tested or not shown. Shown are actives, neighbours in structure and some others; about 1% of the full set was active somewhere.
SMILES,V-ATPase pHluor,Yeast superoxide,hiPSC survival,Fh CTSL1 inh,V-ATPase pH SP
CC(CN1CCCCC1)OC(=O)CCc1ccccc1 (stereo not given),9.8*,96,0,0,6
CCS(=O)(=O)Nc1ccc(-c2ccc(NS(=O)(=O)CC)c(OC)c2)cc1OC,-2,105,0,2,.
O=C(NCC(c1cccs1)N1CCOCC1)c1cccc([N+](=O)[O-])c1 (stereo not given),53*,102,0,-2,-3
O=C(Nc1ccc(F)cc1)Nc1cc(S(=O)(=O)N2CCOCC2)ccc1N1CCCC1,8.6*,96,0,2,-3
CCOC(=O)C(CCCOc1ccc(C)cc1)C(=O)OCC,9.6*,101,2,1,-6
Cc1ccc(CNC2=NCCCCC2)n1C,11*,98,0,3,0
CSCCC(NC(=O)c1ccccc1)C(=O)N1CC=C(c2ccccc2)CC1 (stereo not given),9.3*,93,0,-2,0
CN(C(=O)c1cc2c(s1)-c1ccccc1S(=O)(=O)C2)c1ccccc1,2,105,0,1,.
CC(=O)N1C(=O)C2(NCC(C)N2)c2ccccc21 (stereo not given),.,.,0,.,.
COCCCNC(=S)N/N=C/c1ccc(O)cc1,13*,92,0,1,0
Cn1nc(C(=O)NNC(=O)c2ccccc2Br)c2ccccc2c1=O,9.5*,.,0,.,4
O=C(CN1CCN(c2ccccn2)CC1)Nc1cccc(S(=O)(=O)N2CCOCC2)c1,-1,118,0,-10,.
OCCNCC(O)Cn1ccc2ccccc21 (stereo not given),3,111,-3,-1,.
O=C1CN(C(=O)CSc2nc3ccccc3c(=O)n2CC2CCCO2)c2ccccc2N1 (stereo not given),11*,87,-2,6,-1
CC(OC(=O)c1cccc(-n2cnnn2)c1)C(=O)c1ccccc1 (stereo not given),3,101,0,-7,.
COc1ccc(-n2c(C)cc(C(=O)CN3C(=O)NC4(CCCc5sccc54)C3=O)c2C)cc1 (stereo not given),10*,109,-3,-1,-1
O=C(Nc1ccc(Oc2ccccc2)nc1)C1CCN(Cc2ccco2)CC1,8.7*,91,1,1,1
CC(=O)Nc1ccc(NC(=O)c2ccc(C)c(S(=O)(=O)Nc3cccc(C)c3)c2)cc1,10*,90,-2,2,0
COc1ccc(CC(=O)OC(C)C(=O)c2ccc(C)cc2)cc1 (stereo not given),8.3*,106,-1,-4,-3
CC(C)(C)OC(=O)N[C@@H](Cc1ccccc1)C(=O)NCC1CCC(C(=O)N[C@@H](CC(=O)O)C(=O)O)CC1 (stereo not given in full),-1,126,0,1,.
O=C(C1CC(=O)N(C2CCCC2)C1)N1CCN(c2cccc(Cl)c2)CC1 (stereo not given),-3,99,0,4,.
Cc1ccc(S(=O)(=O)N2CC(O)C[C@H]2C(=O)OCC(=O)Nc2ccc(N3CCCCC3)cc2)cc1C (stereo not given in full),-2,104,0,-6,.
Cc1ccc(C)c(S(=O)(=O)Nc2ccc(C(=O)NCCc3ccccn3)cc2)c1,0,87,0,1,.
NS(=O)(=O)c1ccc(CCNC(=O)CN2CCCCC2)cc1,-6,93,0,1,.
Cc1cccc(/C(N)=N/OC(=O)Cc2cccs2)c1,8.5*,105,0,-15,0
SMILES,V-ATPase pHluor,Yeast superoxide,hiPSC survival,Fh CTSL1 inh,V-ATPase pH SP
CCc1nc2c(C#N)c(-c3ccc(Cl)cc3)ccn2n1,0,96,-3,4,.
Cc1[nH]c(=O)c(C#N)c2c1COC(C)(C)C2,-1,98,-1,2,.
COC(=O)c1ccccc1N1C(=O)C2C(C1=O)[C@H]1C=C[C@@H]2C1 (stereo not given in full),-2,99,-2,-4,.
CC(C)CC(=O)Nc1ccccc1N1CCCC1,-7,104,-2,0,.
O=C(Nc1ccc(N2CCOCC2)cc1Cl)C1CCN(C(=O)OCc2ccccc2)CC1,10*,95,0,-2,3
COc1ccc2nc(NC(=O)CSc3nc4ccccc4o3)sc2c1,12*,91,-1,7,1
O=C(Nc1cc2c(cc1Br)OCCCO2)c1cccnc1,9.4*,99,1,-3,6
CC(=O)O[C@H]1C[C@@H]2CC[C@@H]3[C@H](CC[C@@]4(C)[C@H]3C[C@H]([N+]3(C)CCCCC3)[C@@H]4OC(C)=O)[C@@]2(C)C[C@@H]1[N+]1(C)CCCCC1,-5,87,0,-1,.
COc1ccc(CCNc2nc(-c3ccco3)cc(C(F)(F)F)n2)cc1OC,11*,106,-1,3,2
CCOc1cc(/C=N/NC(=O)c2cccc(S(=O)(=O)N3CCCC3)c2)ccc1OCC(=O)N(C)C,19*,108,0,10,-3
O=c1cc(-c2ccco2)nc(-c2cccs2)o1,9.5*,95,2,2,4
CCC1=NN(C(=O)Cc2ccc(OC)cc2)C(O)(C(F)(F)F)C1 (stereo not given),0,103,1,0,.
Cc1cnc(C(=O)N2CCN(S(=O)(=O)c3ccc(F)c(F)c3F)CC2)cn1,1,101,-1,.,.
c1ccc(CSc2nnc(SCc3ccccn3)s2)nc1,11*,94,1,3,-1
O=C1C2C3C=CC(CC3)C2C(=O)N1/N=C/c1c(O)ccc2ccccc12 (stereo not given),7.5*,108,-1,5,-1
CCOC(=O)C(CCCOc1ccccc1)C(=O)OCC,2,104,-1,1,.
O=C(Oc1ccc2ccc(=O)oc2c1)c1cccs1,25*,99,0,-7,1
CN(CC(=O)Nc1ccc(F)cc1)C(=O)c1cccc(NS(=O)(=O)c2ccccc2)c1,7,92,0,.,.
COCCCNC(=S)N/N=C/c1ccc(OC)cc1,-4,98,0,-4,.
Cc1ccc(/C(N)=N/OC(=O)Cc2cccs2)cc1,-2,107,2,-16,.
C=CCn1cc(C(C)=O)c(=O)[nH]c1=O,6.4*,92,-1,2,-2
COc1ccc2c(c1)C(CC(=O)NN)CCC2 (stereo not given),13*,.,-1,.,0
CC(Oc1ccccc1)C(=O)NC1=NCCS1 (stereo not given),7.3*,84,0,1,-2
CN1C(=O)N(C)C2(c3ccccc3)NC(=O)NC12c1ccccc1 (stereo not given),-1,98,-2,0,.
O=C(COc1ccc(F)cc1Cl)NC1CCCCCC1,5,82,0,.,.
Cc1nn(CC(=O)NCCCN2CCC(N3CCCCC3)CC2)c(=O)c2cc(-c3ccccc3)nn12,4,104,-1,-2,.
COc1ccc(NS(=O)(=O)CC(C)C)c(OC)c1,11*,103,4,-4,0
Cc1cc(OCCCC(=O)NC2=NCCS2)ccc1Cl,9.5*,100,-3,1,-2
CC(C)(C)C(=O)Nc1ccccc1C(=O)NCCC(=O)Nc1ccccc1,11*,86,0,2,-1

# High-throughput results deposited in PubChem BioAssay by several laboratories.
